Mot1-301 SUMO – inhibitors of SUMOylation pathway: yeast Mot1-301 growth rescue | growth rescue, % at 18.8 µM | AID 2716 | 1% of 320,000 active | S. cerevisiae Mot1-301 growth rescue, ATP luminescence, 38.5C; percent above DMSO median, 100 means doubled;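 active = every valid replicate shows activation above 250% relative to neutral control wells; inactive = the rest, any valid replicate at or below 250%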;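 note: OY570 slx delta 5 strain wells were the positive control but not used for scaling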
ALR H2O2 inh – blocks human ALR sulfhydryl oxidase activity; 3.8% of 290,000 active; inhibition, % (test concentration not listed); purified ALR, DTT oxidation, H2O2 HRP-luminol luminescence;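 active = mean replicate inhibition above about 79%, with every replicate also reaching it, limit read from the data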
Target sequence (P55789 whole entry, looked up): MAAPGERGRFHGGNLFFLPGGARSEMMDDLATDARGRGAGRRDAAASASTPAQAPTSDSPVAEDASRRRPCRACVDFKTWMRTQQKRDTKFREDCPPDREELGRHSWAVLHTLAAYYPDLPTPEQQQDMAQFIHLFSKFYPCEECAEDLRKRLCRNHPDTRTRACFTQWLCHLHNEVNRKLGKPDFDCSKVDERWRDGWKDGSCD
NSD2 HMT inh – blocks human histone methyltransferase NSD2; O96028; NSD2 peptide methylation, AlphaScreen, 120 min; inhibition, % at 12.5 µM; 0.54% of 310,000 active; AID 743445; in the data active = inhibition above about 50%
CDK5 inh – CDK5/p35 (human) kinase inhibition; inhibition, % at 10 µM; 0.01% of 330,000 active; AID 488839; Q00535+Q15078; Recombinant CDK5/p35, ADP-Glo luminescence, 60 min;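 active = highest replicate inhibition of at least 50% and at least 75% of replicates reaching 50%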;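 note: plate controls were DMSO neutral control for no effect and GW8510 at 10 µM for full effect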
Glyco luc inh – N-linked glycosylation inhibition; D54 ERlucT glycosylation luciferase reporter, 24 h; percent of 100 nM tunicamycin response; reporter increase, % at 12.5 µM; 0.23% of 360,000 active;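 active = mean luciferase reporter signal, scaled so untreated is 0 and the glycosylation-blocking control 100, at or above a set limit in every replicate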;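 note: luciferase carries N-glycosylation sites so blocking glycosylation raises the light; 0% = median of neutral control wells and 100% = median of 100 nM tunicamycin wells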
CASP6 VEID inh – blocks human caspase-6 cleavage activity; purified caspase-6, Z-VEID-R110 cleavage fluorescence; inhibition, % at 12.5 µM; 0.53% of 350,000 active;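 active = mean inhibition across replicates at least about 35%, with every replicate also reaching that limit, limit read from the data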;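 note: 0% = median of neutral control wells and 100% = no fluorescence left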
* = called active by the depositor; x = no result given. An excerpt weighted towards active compounds, which were near 3.9% of everything screened.

SMILES	Mot1-301 SUMO	ALR H2O2 inh	NSD2 HMT inh	CDK5 inh	Glyco luc inh	CASP6 VEID inh
Cc1ccc(-n2ncc3c2CCCC3NC(=O)c2ocnc2C)cc1C (centres undefined)	5	-9	x	0	2	-1
O=C(Nc1ccccc1F)N1[C@@H](CO)[C@@H]2c3ccccc3NC[C@@H]21	x	x	x	x	x	0
Nc1nc(SCC(=O)c2cccc([N+](=O)[O-])c2)n[nH]1	-1	83*	0	-1	-2	4
Cn1c(N)c(-c2nc3cccnc3n2C)sc1=S	-6	92*	-3	-6	3	-3
COc1ccc(NC(=O)N(C)C[C@@H]2Oc3ccc(NC(=O)Nc4ccc(C(F)(F)F)cc4)cc3CC(=O)N([C@@H](C)CO)C[C@H]2C)cc1	x	x	x	x	x	0
CCN(CC)C(=S)SSC(=S)N(CC)CC	131	97*	x	1	7	-2
COc1cccc(NC(=O)Nc2ccc3c(c2)C(=O)N(C)[C@H]2CC[C@H](CC(=O)NCCc4ccccc4)O[C@H]2CO3)c1	x	x	x	x	x	2
CC(C)CC#Cc1ccc2c(c1)O[C@@H](CN(C)C(=O)Cc1ccccn1)[C@H](C)CN([C@H](C)CO)S2(=O)=O	x	x	x	x	x	-2
O=C(Nc1ccc(-c2nc3ccccc3o2)cc1)c1ccc(N2CCOCC2)c([N+](=O)[O-])c1	16	0	-1	1	9	1
CCN1/C(=C2/SC(=S)N(NC(C)=O)C2=O)Sc2ccc(Cl)cc21	-4	96*	9	-3	-1	3
CCCc1[nH]c2ccc(C(=O)OC)cc2c1CCC	260	0	x	0	0	0
COc1cc(/C=C2\SC(=O)NC2=O)ccc1Oc1ccc([N+](=O)[O-])cn1	-3	98*	x	-4	0	3
CN1N=C(N)c2cn(C3OC(COP(=O)(O)O)C(O)C3O)c3ncnc1c23 (centres undefined)	x	x	-25	1	-3	46*
Cc1ccc(N2C(=O)N(CC(=O)Nc3ccc(C)cc3[N+](=O)[O-])C(=O)C2C)cc1 (centres undefined)	5	2	9	1	1	3
COc1cc(/C=N/NC(=O)c2cc(-c3ccco3)nc3ccccc23)cc(OC)c1O	-16	97*	14	1	1	-1
CCCC#Cc1ccc([C@H]2[C@@H](CO)N(C(C)=O)[C@H]2CNC(=O)C2CC2)cc1	x	x	x	x	x	-1
COc1ccc(N2CCN(C(=O)CCS(=O)(=O)c3ccc(C)cc3)CC2)cc1	1	88*	3	2	-1	4
Cn1cc(SCC(=O)Nc2nccs2)c2ccccc21	0	98*	x	1	-2	-2
O=C(O)c1ccc(/C=C2\CCCc3c2nc2ccccc2c3C(=O)O)cc1	3	-12	4	-2	3	x
CC(=O)Oc1cc2cccc(OC(C)=O)c(=O)c2c(OC(C)=O)c1OC(C)=O	7	99*	x	0	6	x
Cc1cc(C)cc(OCC(O)CN2CCN(Cc3ccc4c(c3)OCO4)CC2)c1 (centres undefined)	310*	2	1	-2	0	2
O=C(O)c1cc(-c2ccccc2)nc2nc(N3CCCCC3)sc12	-3	80*	9	x	x	3
CC(=O)N(c1ccc(Br)cc1)C1C=CS(=O)(=O)C1 (centres undefined)	25	64	x	3	1	0
COc1cc(/C=N/NC(=O)c2cc(-c3ccc4c(c3)OCO4)n[nH]2)ccc1O	-22	91*	10	2	7	2
CCC(=O)N1N=C(c2c(-c3ccccc3)c3cc(Cl)ccc3[nH]c2=O)CC1c1ccco1 (centres undefined)	0	2	0	-1	2	x
SMILES	Mot1-301 SUMO	ALR H2O2 inh	NSD2 HMT inh	CDK5 inh	Glyco luc inh	CASP6 VEID inh
N#C/C(=C\c1cc2c(cc1Br)OCO2)C(=O)NCC1CCCO1 (centres undefined)	-5	98*	-4	0	17	1
CNC(=O)c1ccc(Nc2nnc(-c3ccc(O)cc3)c3ccccc23)cc1	-8	30	-1	0	2	3
C[C@@H]1CN([C@@H](C)CO)C(=O)c2cc(C#C[C@@H](C)O)cnc2O[C@@H]1CN(C)C(=O)Nc1ccc(F)cc1	x	x	x	x	x	0
O=C(CN1C(=O)/C(=C/c2ccco2)SC1=S)Nc1ccc(C(=O)O)c(O)c1	0	12	135*	-7	0	73*
O=S(=O)(c1cccc2cccnc12)N1CCN(c2ccc(F)cc2)CC1	-26	x	0	0	-1	42*
C[C@@H]1CN([C@H](C)CO)C(=O)c2cc(N(C)C)ccc2O[C@H]1CN(C)Cc1ccc(Cl)c(Cl)c1	x	x	x	x	x	1
